Many of the other results were omitted from the sample, so hits are more common in it than they were.
AMA1-RON2 inh – disrupts binding of P. falciparum AMA1 to RON2. AlphaScreen AMA1-biotinylated RON2 peptide binding. Potency, µM (titrated, usually from 58.2 µM), actives largely listed as inhibitors. hit rate 0.2% among 360,000. AID 720542; active means well fitted inhibition curve with a large enough effect; inconclusive means small, poorly fitted or top-dose-only effect; inactive means no such curve, though single readings can be large or run the other way; further: nearly all actives have a fitted effect of over 45% in size
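AMA1 (3D7) with his tag at 25 nM final met compounds first, then biotinylated RON2 peptide at 25 nM; detection used donor plus acceptor beads, 10 µg/mL apiece, read by AlphaScreen after 30 min at room temperature.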
Marburg entry inh – Marburg virus entry inhibition. hit rate 1.8% among 300,000. Marburg virus pseudotyped entry inhibition, cell reporter. Potency, µM (series often up to 37.8 µM), hits mostly inhibitors; calls by dose curve; tested in HEK293 cells
Shiga inhibitor – inhibitors of Shiga toxin in Vero cells | inhibition, % at 38.7 µM | Vero cells, Shiga toxin protein synthesis inhibition reporter | AID 2315 | hit rate 9.2% among 290,000; in the data active means inhibition mostly above about 28%, no sharp cut-off; inactive means mostly below about 43%
Lassa entry inh – Lassa virus entry inhibition; Lassa virus pseudotype entry inhibition, cell reporter; hit rate 1.2% among 300,000; Potency, µM (titrated, usually from 37.9 µM), usual class: inhibitors; AID 540256; calls by dose curve; tested in HEK293 cells; further: nearly all actives have a fitted effect of over 50% in size
CHX counter – affects cycloheximide protein synthesis inhibition readout, counter-screen; cell reporter, cycloheximide protein synthesis inhibition counterscreen; max response, %; hit rate 12% among 300,000; AID 2314; in the data active means max response mostly above about 13%, no sharp cut-off; inactive means mostly below about 14%; further: read at 38.3 µM for the half of the compounds with a filed dose
Of the large screens only hits and unclear results are named; the others gave an inactive call.

COc1ccccc1NC(=O)c1nc(S(=O)(=O)Cc2ccccc2)ncc1Cl	Marburg entry inh inconclusive, Lassa entry inh inconclusive
COC(=O)N[C@@H](c1cccc(F)c1)[C@]1(C(=O)OC)CCCC1=O	none (no result: AMA1-RON2 inh, Shiga inhibitor, Lassa entry inh, CHX counter)
O=C(NC(=S)Nc1ccccn1)c1ccc(-c2ccccc2)cc1	Marburg entry inh inconclusive, Shiga inhibitor 126.6, CHX counter 63.2
Cc1csc2nc(CSc3ccc(Cl)cc3)cn12	Marburg entry inh inconclusive, Shiga inhibitor 79, Lassa entry inh inconclusive, CHX counter 49
C/C(=N\NC(=O)Cn1cnc2ccccc21)c1cccs1	none
CC(O)CNc1nc2sc3c(c2c(=O)n1Cc1ccco1)CCCCC3 (stereo unspecified)	Marburg entry inh inconclusive, Shiga inhibitor 36, CHX counter 25
CCOc1ccccc1CNc1nc2nc(C)c(CC(=O)OC)c(=O)n2[nH]1	none (no result: AMA1-RON2 inh, Shiga inhibitor, CHX counter)
CNC(=O)c1ccccc1NC(=O)c1c(O)c2c([nH]c1=O)CCCC2	Lassa entry inh inconclusive
Cc1ccnc(NC(=O)c2cnc(Cl)c(Cl)c2)c1	Marburg entry inh inconclusive, Shiga inhibitor 116, CHX counter 32
CC(=O)c1cnn(-c2ccccc2)c1C	Marburg entry inh inconclusive
CC1(C)CC[C@]2(CO)CC[C@]3(C)C(=CCC4[C@@]5(C)CC[C@H](O)[C@@](C)(CO)C5CC[C@]43C)[C@@H]2C1 (stereo partly specified)	none (no result: Marburg entry inh, Shiga inhibitor, Lassa entry inh, CHX counter)
CCN(CC(=O)NC(C)(C)C)C(=O)C(c1ccccc1)c1ccccc1	none
CCCCC(=O)OC1=C(C(=O)c2ccccc2)N(CCC)S(=O)(=O)c2ccccc21	Marburg entry inh inconclusive (no result: AMA1-RON2 inh, Shiga inhibitor, CHX counter)
Cc1nn(-c2ccccc2)c(Cl)c1C(=O)NCC(C)c1ccccc1 (stereo unspecified)	Marburg entry inh inconclusive, Shiga inhibitor 73.7, Lassa entry inh inconclusive, CHX counter 43.4
CCc1ccccc1NC(=O)c1nnn(Cc2ccc(Cl)cc2)c1N	none (no result: AMA1-RON2 inh, Shiga inhibitor, CHX counter)
CCCCCCCCCCCCCCCC(=O)NC[C@@H](COP(=O)([O-])OCC[N+](C)(C)C)OCC	Marburg entry inh 6.51µM (no result: AMA1-RON2 inh, Shiga inhibitor, Lassa entry inh, CHX counter)
O=C(Nc1ccc2c(c1)OCO2)c1cn(Cc2ccc(F)cc2)nn1	Marburg entry inh inconclusive, Shiga inhibitor 42
COc1ccc(-c2c([C@H]3[C@@H]4C=CCC[C@@]4(C)C(=O)N3Cc3ccccc3)ccc3ccccc23)cc1OC	none (no result: Marburg entry inh, Lassa entry inh)
O=[N+]([O-])c1ccccc1N/N=C\c1ccccc1Cl	Marburg entry inh inconclusive, Shiga inhibitor 41, Lassa entry inh inconclusive, CHX counter 26
COc1ccccc1NS(=O)(=O)c1cccc(NC(=O)c2[nH]c(C)c(C(C)=O)c2C)c1	none (no result: Marburg entry inh, Lassa entry inh)
c1ccc(COC[C@@H]2CO2)cc1	none (no result: AMA1-RON2 inh, Marburg entry inh, Lassa entry inh)
COc1cccc(-c2nc3ccccc3s2)c1	Marburg entry inh inconclusive, Shiga inhibitor 74, Lassa entry inh inconclusive, CHX counter 38
CCc1ccc([C@H]2[C@@H]3C(=O)C[C@@H]4C(=O)N(Cc5ccccc5)C(=O)[C@@H]4[C@@H]3CN2S(=O)(=O)c2ccc(C)cc2)cc1	none (no result: Marburg entry inh, Shiga inhibitor, Lassa entry inh, CHX counter)
CCSC1=N/C(=C\c2ccccc2)C(=O)N1c1ccc(OC)cc1	none
CN(C(=S)NC(=O)c1ccc(Cl)cc1)C1CCCCC1	Shiga inhibitor 71.6, CHX counter 49.5
Cc1cccc(C)c1NC(=O)N1CC=CCC1	none (no result: Marburg entry inh, Lassa entry inh)
COC(=O)c1ccc(NC(=O)CCn2c(=O)oc3ccccc32)cc1	Shiga inhibitor 40, CHX counter 29
COc1ccc(C(=O)Nc2nccs2)cc1[N+](=O)[O-]	CHX counter 27
CCCC(=O)Nc1ccc(NC(=O)c2cccs2)cn1	Marburg entry inh inconclusive, Shiga inhibitor 98, CHX counter 19
O=C(Nc1ccc2c(c1)ncn2C1CCCCC1)c1ccco1	Shiga inhibitor 91, CHX counter 37
COc1ccc(CCNC(=O)c2cc(S(=O)(=O)N3CCCC(C)C3)cn2C)cc1OC (stereo unspecified)	none (no result: AMA1-RON2 inh, Marburg entry inh, Shiga inhibitor, CHX counter)
O=C(O)c1cc2ccccc2cc1Nc1ccccc1	none
COc1ccc2c(c1OC)C(=O)OC2	none (no result: Marburg entry inh, Lassa entry inh)
CCOc1ccc(C(=O)C2CCN(CC(=O)Nc3ccccc3N3CCOCC3)CC2)cc1	Marburg entry inh inconclusive, Lassa entry inh 18µM
CC(C)(C)c1ccc(CSc2nc(N)cc(=O)[nH]2)cc1	Marburg entry inh inconclusive, Shiga inhibitor 41, CHX counter 39
COc1ccc2oc(=O)c(C(=O)N3CCN(c4ccc(C)cc4)CC3)cc2c1	none (no result: AMA1-RON2 inh, Shiga inhibitor, CHX counter)
Cc1ccccc1C(=O)NNC(=O)c1cccc(Br)c1	none (no result: Marburg entry inh, Shiga inhibitor, Lassa entry inh)
O=C(NCCN1CCCC1)c1ccccc1Cl	none (no result: Marburg entry inh, Lassa entry inh)
O=C(NC1CCCCC1)c1n[nH]c2c1CCCCC2	none (no result: Marburg entry inh, Shiga inhibitor, Lassa entry inh, CHX counter)
O=C(c1ccccc1)c1ccc(N2CCOCC2)cc1	Marburg entry inh inconclusive, Lassa entry inh inconclusive (no result: Shiga inhibitor, CHX counter)
Cc1cc2n(n1)SC(Nc1ccccc1)N2 (stereo unspecified)	CHX counter 31.7
COc1ccccc1/C=C/C(=O)NCC(=O)N1CCC(N(C)C2CCCC2)CC1	none
CC(C)(C)NC(=S)NCc1ccncc1	none
COc1cccc(OC)c1OCCNCC1CSc2ccccc2O1 (stereo unspecified)	Marburg entry inh 26µM, Lassa entry inh inconclusive (no result: Shiga inhibitor, CHX counter)
O=C(Nc1cccc(NC(=O)c2cccs2)c1)c1ccc(F)cc1	Marburg entry inh inconclusive
Cc1ccc(NC(=O)c2cnc(N3CCCC3)nc2C)cc1F	none (no result: AMA1-RON2 inh, Marburg entry inh, Shiga inhibitor, CHX counter)
Cc1ccc2nc(-c3ccc(SCC(=O)O)nc3)[nH]c2c1	Marburg entry inh inconclusive, Lassa entry inh inconclusive
CC1CCCCN1C(=O)c1ccc(OC2CCN(S(=O)(=O)N(C)C)CC2)cc1 (stereo unspecified)	Marburg entry inh inconclusive, CHX counter 26
CCc1nn2c(=O)cc(COC(=O)CNC(=O)c3ccccc3)nc2s1	none (no result: AMA1-RON2 inh, Marburg entry inh, Shiga inhibitor, CHX counter)
CC(C)Oc1ccccc1C1CC(=O)Nc2cc3c(cc21)OCCO3 (stereo unspecified)	Marburg entry inh inconclusive, Lassa entry inh inconclusive
CCOc1ccc(OCc2ccc(C(=O)OCc3ccccn3)o2)cc1	Marburg entry inh inconclusive, Shiga inhibitor 143, Lassa entry inh inconclusive, CHX counter 63
COC(=O)c1c(C)oc2ccc(N(C(=O)c3ccncc3)S(=O)(=O)c3ccc(C)cc3)cc12	Marburg entry inh 3.2µM
O=S(=O)(c1ccc(F)c(F)c1)N1CCCc2ccccc21	Shiga inhibitor 64, CHX counter 37 (no result: Marburg entry inh, Lassa entry inh)
CCOC(=O)c1ccc(NC(=O)CC2C(=O)N(c3ccc(F)cc3)C(=O)N2CCC(C)C)cc1 (stereo unspecified)	Marburg entry inh 26µM, Lassa entry inh inconclusive
COc1ccc(C)cc1NC(=O)N1CCN(c2cc(-c3noc(C)n3)ccc2C)CC1	none (no result: AMA1-RON2 inh, Marburg entry inh, Shiga inhibitor, CHX counter)
Cn1ncc(Cl)c(Oc2ccc(C(C)(C)C)cc2)c1=O	Marburg entry inh inconclusive, CHX counter 20
